# What was measured:
# Experiment in all cases: PBM binding z-score (relative to random genomic background probes); higher = stronger binding; sequences stand for … in GC…GCGATTGACAGCGTAGAATGAAGG
# [1] = tested on: RARb homodimer (NR concentration 270 nM)
# Outline: (§1)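 The probes on custom Agilent 4×180K protein-binding microarrays were double-stranded, with 34-nt variable regions bearing direct-repeat seeds, single-nucleotide variants, half-site ablations and random human genomic background sequences. Incubation lasted 1 h with ligand-free nuclear receptor dimers in PBS pH 7.4, 2% milk, 0.02% Triton X-100, 1 mM DTT, 0.2 mg/mL BSA and 0.4 mg/ml salmon testes DNA. Antibodies against each partner (one per run) detected bound dimers, and fluorescence scans were regression-normalized. Binding z-scores take the random background probes as reference.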
# [2] = tested on: RARg:RXRa (NR concentration 270 nM, RXRa partner concentration 90 nM)
# Outline: as §1
# [3] = tested on: RARg homodimer (NR concentration 270 nM)
# Outline: as §1
# [4] = tested on: RXRa DBDmut IVT, anti-RXR (DBD mutation: RXRa K156A/R161A, NR concentration 90 nM)
# Outline: as §1
# [5] = tested on: RXRa homodimer (NR concentration 180 nM)
# Outline: as §1
# [6] = tested on: THRa:RXRa (NR concentration 90 nM, RXRa partner concentration 90 nM)
# Outline: as §1
# [7] = tested on: THRa homodimer (NR concentration 90 nM)
# Outline: as §1
# [8] = tested on: VDR homodimer (NR concentration 270 nM)
# Outline: as §1
Sequence,PBM binding z-score [1],PBM binding z-score [2],PBM binding z-score [3],PBM binding z-score [4],PBM binding z-score [5],PBM binding z-score [6],PBM binding z-score [7],PBM binding z-score [8]
ATAACAAGGTGATCGTGAGGTCGTTGATACTAAC,1.58,2.43,1.23,0.955,1.76,3.48,2.31,2.78
TCATATAGGTAATACAGGTGAATGTCGGCATCTA,0.689,0.761,0.652,1.69,1.24,0.991,0.573,-0.00173
ATCTCTAGGTAAAGTTCTGTGAAAGATCGATAGA,-0.0506,0.0649,0.264,0.162,-0.238,0.488,0.369,0.0394
AGAATGAGGTTATAGGTAGATCAGGGAAGAAAGT,1.39,1.63,1.08,1.35,2.15,2.45,1.42,1.24
CCTAGCAGGCCAATCTGGGTCACTCACGGCTTGA,2.23,1.18,1.36,0.336,0.802,3.47,0.637,0.103
CCTAGTTGGTCCAGGTCACACACGCTATAGGTAC,3.15,2.68,2.73,1.35,2.64,3.72,3.98,2.54
TCATATAGGTAATACAGGTGACAGTCGGCATCTA,0.657,0.874,0.762,1.5,1.08,0.809,0.0912,-0.0475
